Source: the supplement of paper PMC11732987, “Enantioselective OTUD7B fragment discovery through chemoproteomics screening and high-throughput optimisation” (Communications Chemistry, 2025)

Legend:
Assay in all cases: log2 ratio of Biotin-Ahx-Ub-VS probe labelling (fragment/DMSO); higher = less target engagement (more negative = stronger competition), active = hit call of the paper (q ≤ 0.05, log2 ratio ≤ -1)
Conditions in all cases: compound concentration: 200 uM; treatment time: 3 h
USP34 = USP34 (UniProt Q70CQ2)
USP34, sequence (Q70CQ2 whole entry, the tested form may be a part): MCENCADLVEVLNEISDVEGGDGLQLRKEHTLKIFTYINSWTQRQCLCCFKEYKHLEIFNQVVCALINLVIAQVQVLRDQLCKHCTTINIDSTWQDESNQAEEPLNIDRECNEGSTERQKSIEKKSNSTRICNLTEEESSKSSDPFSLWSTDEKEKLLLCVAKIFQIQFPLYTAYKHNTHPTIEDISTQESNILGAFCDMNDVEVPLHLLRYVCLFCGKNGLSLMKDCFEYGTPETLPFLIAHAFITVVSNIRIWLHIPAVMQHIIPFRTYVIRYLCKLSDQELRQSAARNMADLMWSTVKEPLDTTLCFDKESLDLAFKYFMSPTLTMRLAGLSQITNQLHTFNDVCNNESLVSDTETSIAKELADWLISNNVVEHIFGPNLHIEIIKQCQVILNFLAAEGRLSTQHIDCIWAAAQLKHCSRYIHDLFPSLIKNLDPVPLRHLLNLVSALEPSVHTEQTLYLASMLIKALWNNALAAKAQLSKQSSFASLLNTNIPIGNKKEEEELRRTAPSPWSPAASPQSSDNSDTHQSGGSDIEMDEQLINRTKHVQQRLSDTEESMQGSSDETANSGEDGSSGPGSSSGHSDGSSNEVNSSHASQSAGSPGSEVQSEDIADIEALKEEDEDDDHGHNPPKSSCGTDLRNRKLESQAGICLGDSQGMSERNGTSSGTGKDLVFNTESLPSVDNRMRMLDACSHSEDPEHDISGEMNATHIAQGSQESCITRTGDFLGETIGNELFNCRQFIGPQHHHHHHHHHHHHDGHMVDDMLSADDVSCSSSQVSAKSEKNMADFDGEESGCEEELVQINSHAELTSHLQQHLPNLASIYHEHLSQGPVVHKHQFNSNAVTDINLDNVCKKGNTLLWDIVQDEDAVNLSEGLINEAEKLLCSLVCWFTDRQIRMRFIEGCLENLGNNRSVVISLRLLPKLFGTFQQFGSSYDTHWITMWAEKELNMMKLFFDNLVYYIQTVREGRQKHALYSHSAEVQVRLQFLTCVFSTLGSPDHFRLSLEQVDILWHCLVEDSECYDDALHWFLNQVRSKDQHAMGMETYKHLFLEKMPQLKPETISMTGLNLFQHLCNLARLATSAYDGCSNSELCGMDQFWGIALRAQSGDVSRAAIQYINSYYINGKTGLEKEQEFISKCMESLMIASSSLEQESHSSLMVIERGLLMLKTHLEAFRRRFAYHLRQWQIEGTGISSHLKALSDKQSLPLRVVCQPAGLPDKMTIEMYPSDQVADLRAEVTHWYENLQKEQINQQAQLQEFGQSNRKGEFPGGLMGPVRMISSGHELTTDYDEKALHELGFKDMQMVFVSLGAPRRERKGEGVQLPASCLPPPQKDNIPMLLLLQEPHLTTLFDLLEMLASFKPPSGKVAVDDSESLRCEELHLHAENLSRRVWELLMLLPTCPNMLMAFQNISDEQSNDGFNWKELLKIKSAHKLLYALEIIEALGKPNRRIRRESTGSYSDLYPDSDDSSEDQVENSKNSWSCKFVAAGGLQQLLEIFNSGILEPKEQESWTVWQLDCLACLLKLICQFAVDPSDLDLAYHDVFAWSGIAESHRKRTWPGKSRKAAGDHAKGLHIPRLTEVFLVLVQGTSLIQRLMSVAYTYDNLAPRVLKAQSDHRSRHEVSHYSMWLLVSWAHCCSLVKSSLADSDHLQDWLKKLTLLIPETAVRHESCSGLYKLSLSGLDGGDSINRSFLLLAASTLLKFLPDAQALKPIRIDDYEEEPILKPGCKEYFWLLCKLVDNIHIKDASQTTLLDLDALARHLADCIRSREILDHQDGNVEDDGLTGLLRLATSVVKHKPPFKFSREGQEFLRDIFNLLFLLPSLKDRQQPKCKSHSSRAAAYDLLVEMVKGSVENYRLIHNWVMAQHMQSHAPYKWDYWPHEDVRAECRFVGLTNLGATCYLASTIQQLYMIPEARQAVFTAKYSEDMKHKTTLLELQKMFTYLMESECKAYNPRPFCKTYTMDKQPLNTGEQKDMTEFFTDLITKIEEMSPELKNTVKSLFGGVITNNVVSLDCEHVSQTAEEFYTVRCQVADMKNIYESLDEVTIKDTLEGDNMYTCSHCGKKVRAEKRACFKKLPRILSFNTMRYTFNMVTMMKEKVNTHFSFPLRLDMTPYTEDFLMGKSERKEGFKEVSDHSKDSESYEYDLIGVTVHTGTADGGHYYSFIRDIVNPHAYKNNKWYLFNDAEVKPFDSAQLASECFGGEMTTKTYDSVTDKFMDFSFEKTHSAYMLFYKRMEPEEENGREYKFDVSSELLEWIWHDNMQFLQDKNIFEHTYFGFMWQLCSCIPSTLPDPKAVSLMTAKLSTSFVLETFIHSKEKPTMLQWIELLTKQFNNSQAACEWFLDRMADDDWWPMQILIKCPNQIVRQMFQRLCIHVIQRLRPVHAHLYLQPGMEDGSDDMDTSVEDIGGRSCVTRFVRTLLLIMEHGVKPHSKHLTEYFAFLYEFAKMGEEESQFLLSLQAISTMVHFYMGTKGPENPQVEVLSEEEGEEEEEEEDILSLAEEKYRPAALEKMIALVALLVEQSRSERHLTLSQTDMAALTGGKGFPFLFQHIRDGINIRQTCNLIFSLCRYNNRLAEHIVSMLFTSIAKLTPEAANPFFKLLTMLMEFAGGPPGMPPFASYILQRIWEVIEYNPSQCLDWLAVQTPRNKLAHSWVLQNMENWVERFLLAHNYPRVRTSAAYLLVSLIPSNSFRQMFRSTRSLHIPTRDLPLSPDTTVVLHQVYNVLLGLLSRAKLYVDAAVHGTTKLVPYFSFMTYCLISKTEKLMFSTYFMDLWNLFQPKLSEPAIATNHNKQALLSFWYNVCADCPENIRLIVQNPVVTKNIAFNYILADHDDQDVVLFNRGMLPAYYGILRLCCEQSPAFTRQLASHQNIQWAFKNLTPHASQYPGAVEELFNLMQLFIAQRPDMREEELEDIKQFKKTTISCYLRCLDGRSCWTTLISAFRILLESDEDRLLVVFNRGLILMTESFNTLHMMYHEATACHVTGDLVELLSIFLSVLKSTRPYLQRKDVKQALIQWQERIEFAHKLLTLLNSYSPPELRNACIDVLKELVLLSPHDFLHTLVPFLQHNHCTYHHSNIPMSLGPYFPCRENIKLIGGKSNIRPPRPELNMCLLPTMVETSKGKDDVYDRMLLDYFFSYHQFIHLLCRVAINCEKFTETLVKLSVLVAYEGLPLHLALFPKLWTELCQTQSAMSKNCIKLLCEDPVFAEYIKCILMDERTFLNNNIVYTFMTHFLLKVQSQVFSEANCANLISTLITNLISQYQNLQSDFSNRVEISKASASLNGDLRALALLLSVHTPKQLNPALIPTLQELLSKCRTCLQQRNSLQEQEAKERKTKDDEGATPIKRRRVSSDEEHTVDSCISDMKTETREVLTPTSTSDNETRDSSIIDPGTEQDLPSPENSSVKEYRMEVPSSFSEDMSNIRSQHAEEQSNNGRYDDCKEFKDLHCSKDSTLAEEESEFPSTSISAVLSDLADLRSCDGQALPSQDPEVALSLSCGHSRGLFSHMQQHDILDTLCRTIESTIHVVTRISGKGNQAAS
Summary of the method: (§1)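 Fragment (200 µM) or vehicle was incubated for 3 h with triplicate HEK293T lysate samples of 495 µg, which were then treated with Biotin-Ahx-Ub-VS at 0.5 µM final for 1 h. Labelled DUBs were enriched on NeutrAvidin, digested with LysC and trypsin, and analysed by diaPASEF LC-MS/MS. Values are average log2 fragment/vehicle ratios from an unpaired t-test on global-median-normalised Spectronaut label-free quantities, using proteins with ≥2 unique peptides.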

USP36 = target: T1, USP36 (UniProt Q9P275)
T1 sequence (whole entry): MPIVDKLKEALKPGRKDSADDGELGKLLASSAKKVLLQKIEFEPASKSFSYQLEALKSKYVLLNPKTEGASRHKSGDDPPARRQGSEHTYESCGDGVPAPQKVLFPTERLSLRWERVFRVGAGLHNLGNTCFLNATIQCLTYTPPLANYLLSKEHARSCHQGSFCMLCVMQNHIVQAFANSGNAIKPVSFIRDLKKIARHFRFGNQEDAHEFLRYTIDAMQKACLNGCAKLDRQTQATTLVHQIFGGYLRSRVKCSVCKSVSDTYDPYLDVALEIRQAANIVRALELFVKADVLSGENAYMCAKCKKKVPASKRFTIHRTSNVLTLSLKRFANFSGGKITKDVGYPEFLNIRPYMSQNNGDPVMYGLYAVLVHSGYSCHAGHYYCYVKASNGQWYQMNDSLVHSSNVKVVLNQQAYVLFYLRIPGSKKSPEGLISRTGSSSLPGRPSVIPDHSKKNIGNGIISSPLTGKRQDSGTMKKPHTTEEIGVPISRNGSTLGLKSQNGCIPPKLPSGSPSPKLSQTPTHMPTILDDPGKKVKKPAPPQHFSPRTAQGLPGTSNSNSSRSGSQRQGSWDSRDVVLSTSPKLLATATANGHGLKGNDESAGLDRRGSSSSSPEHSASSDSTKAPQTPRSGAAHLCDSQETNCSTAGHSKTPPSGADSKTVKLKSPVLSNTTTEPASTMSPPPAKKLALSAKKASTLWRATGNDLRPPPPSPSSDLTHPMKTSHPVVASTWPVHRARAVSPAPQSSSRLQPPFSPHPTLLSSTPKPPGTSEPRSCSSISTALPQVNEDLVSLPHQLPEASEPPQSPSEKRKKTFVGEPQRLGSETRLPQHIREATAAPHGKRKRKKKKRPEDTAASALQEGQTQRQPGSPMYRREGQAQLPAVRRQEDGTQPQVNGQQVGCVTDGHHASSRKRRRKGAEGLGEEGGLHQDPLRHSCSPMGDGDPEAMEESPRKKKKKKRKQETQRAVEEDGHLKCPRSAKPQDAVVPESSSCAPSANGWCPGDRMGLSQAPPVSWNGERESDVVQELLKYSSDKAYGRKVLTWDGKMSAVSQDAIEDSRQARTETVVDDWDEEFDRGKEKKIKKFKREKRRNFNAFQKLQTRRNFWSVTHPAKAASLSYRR
Summary of the method: as §1

USP38 = target: T2, USP38 (UniProt Q8NB14)
T2 sequence (whole entry): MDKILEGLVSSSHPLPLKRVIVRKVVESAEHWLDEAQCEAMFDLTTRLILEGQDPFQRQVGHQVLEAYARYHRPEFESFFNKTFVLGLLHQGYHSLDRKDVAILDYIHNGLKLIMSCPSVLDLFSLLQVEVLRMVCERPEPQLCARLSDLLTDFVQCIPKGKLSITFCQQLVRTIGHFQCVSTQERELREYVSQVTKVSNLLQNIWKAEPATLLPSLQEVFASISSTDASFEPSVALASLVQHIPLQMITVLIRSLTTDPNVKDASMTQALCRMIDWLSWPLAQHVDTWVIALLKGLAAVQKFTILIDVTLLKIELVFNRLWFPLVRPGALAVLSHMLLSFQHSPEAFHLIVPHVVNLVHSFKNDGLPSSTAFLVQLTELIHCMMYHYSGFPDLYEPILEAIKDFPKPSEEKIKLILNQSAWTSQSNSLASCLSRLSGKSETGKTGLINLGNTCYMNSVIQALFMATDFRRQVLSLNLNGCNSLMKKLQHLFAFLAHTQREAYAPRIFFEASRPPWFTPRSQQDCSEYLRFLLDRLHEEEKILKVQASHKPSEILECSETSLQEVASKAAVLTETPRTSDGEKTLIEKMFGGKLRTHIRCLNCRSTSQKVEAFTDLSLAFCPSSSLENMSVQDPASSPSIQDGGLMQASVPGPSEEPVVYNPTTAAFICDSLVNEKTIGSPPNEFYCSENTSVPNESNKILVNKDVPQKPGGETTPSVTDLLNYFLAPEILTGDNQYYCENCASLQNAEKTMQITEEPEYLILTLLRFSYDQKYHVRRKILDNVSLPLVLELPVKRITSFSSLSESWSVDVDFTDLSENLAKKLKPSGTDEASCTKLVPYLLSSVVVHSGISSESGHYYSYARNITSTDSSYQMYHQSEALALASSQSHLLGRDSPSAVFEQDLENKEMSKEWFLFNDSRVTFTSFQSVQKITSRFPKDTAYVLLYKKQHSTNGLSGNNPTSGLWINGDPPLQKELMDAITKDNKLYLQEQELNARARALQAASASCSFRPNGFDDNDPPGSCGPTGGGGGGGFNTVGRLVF
Summary of the method: as §1

USP39 = target: T3, USP39 (UniProt Q53GS9)
T3 sequence (whole entry): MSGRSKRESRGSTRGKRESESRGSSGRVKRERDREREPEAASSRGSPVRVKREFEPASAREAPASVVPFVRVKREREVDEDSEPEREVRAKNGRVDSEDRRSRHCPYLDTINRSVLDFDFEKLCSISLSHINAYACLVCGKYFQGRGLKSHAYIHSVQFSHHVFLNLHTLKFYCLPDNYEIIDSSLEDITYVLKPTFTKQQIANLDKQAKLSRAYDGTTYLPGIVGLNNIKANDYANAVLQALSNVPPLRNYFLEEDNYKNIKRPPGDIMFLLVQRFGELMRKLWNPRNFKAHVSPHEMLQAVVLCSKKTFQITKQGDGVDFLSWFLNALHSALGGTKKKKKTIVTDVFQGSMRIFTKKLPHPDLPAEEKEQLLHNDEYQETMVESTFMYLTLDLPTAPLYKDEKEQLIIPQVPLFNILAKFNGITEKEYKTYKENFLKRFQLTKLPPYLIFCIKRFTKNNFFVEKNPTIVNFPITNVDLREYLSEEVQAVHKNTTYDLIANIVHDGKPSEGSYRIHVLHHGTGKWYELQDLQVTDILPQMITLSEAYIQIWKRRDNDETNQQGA
Summary of the method: as §1

USP4 = target: T4, USP4 (UniProt Q13107)
T4 sequence (whole entry): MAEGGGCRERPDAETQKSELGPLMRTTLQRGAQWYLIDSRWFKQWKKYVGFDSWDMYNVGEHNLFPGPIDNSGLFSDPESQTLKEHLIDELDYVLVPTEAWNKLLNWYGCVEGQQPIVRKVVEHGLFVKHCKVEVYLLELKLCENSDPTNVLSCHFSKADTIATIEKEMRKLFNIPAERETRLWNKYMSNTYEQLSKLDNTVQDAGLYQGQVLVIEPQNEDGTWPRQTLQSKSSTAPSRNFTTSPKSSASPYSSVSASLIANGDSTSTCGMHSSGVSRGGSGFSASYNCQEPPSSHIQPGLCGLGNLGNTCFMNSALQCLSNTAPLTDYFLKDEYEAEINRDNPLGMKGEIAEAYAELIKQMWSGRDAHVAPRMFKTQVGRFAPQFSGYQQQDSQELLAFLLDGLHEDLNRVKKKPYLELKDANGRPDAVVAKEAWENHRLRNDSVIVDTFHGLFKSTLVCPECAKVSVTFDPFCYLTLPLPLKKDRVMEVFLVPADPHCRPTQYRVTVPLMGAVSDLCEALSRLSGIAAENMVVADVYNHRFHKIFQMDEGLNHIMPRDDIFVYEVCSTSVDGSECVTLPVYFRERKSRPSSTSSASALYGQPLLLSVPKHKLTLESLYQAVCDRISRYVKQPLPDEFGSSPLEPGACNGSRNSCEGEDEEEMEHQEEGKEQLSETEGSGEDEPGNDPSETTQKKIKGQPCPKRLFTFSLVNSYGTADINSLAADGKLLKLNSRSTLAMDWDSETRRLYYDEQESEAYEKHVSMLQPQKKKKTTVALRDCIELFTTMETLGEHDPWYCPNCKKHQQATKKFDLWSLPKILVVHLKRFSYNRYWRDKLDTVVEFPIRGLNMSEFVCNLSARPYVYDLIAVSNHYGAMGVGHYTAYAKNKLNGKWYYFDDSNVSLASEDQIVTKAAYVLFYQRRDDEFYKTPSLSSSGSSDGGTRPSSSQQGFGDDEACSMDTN
Summary of the method: as §1

Measured: log2 ratio of Biotin-Ahx-Ub-VS probe labelling

CC(C)n1nccc1NC(=O)CCl
inactive: USP34 -0.109 | USP36 -0.0105 | USP38 -0.0818 | USP39 -0.252 | USP4 -0.0708
